The record followed here is publication PMC8384837, “Expanding the binding specificity for RNA recognition by a PUF domain”.

What all share (assay): yeast three-hybrid, YBZ-1, SC-Leu-His + 0.5 mM 3-AT, 4 days
Settings in all cases: tags: N-Gal4 AD-HA kept; label: inside an RPR1-promoter hybrid RNA with tandem MS2 sites; ssRNA

Assay [1] addresses PUM1 PUF domain R5-QGR (Homo sapiens, UniProt Q14671 828-1176, C1007Q;R1008G;Q1011R). In outline:
(§1)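 Pumilio-1 PUF domain libraries, randomized (NNK) at the three base-contacting residues of each repeat, were co-expressed with matching RNA elements from a centromeric plasmid in strain YBZ-1 (LexA–MS2 coat fusion, HIS3 reporter). Transformants were plated on SC-Leu (input) and SC-Leu-His + 0.5 mM 3-AT (selection) for four days, and repeat regions were PCR-amplified and Illumina-sequenced. The interaction score is the log2 change in variant frequency from input to selection, with pseudocount 1 where absent.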

Assay [2] concerns the target PUM1 PUF domain R5-ATR (Homo sapiens, UniProt Q14671 828-1176, C1007A;R1008T;Q1011R). In outline: as §1
Assay [3] deals with PUM1 PUF domain R5-DMR (Homo sapiens, UniProt Q14671 828-1176, C1007D;R1008M;Q1011R). The essentials:
as §1

Assay [4] concerns the target PUM1 PUF domain R5-KYR (Homo sapiens, UniProt Q14671 828-1176, C1007K;R1008Y;Q1011R). In outline: as §1
The target of assay [5] is PUM1 PUF domain R8-SYR (Homo sapiens, UniProt Q14671 828-1176, N1122S;Q1126R). The essentials:
as §1

The target in assay [6] is PUM1 PUF domain R3-RVR (Homo sapiens, UniProt Q14671 828-1176, C935R;R936V;Q939R). In outline: as §1
The target of assay [7] is PUM1 PUF domain R3-YFE (Homo sapiens, UniProt Q14671 828-1176, C935Y;R936F;Q939E). In outline:
as §1

Assay [8] has as its target PUM1 PUF domain R7-LPT (Homo sapiens, UniProt Q14671 828-1176, S1079L;N1080P;E1083T). In outline: as §1
Assay [9] deals with PUM1 PUF domain R3-GWD (Homo sapiens, UniProt Q14671 828-1176, C935G;R936W;Q939D). In outline:
as §1

Assay [10] has as its target T1, PUM1 PUF domain R6-GWC (Homo sapiens, UniProt Q14671 828-1176, N1043G;Y1044W;Q1047C).
T1 sequence: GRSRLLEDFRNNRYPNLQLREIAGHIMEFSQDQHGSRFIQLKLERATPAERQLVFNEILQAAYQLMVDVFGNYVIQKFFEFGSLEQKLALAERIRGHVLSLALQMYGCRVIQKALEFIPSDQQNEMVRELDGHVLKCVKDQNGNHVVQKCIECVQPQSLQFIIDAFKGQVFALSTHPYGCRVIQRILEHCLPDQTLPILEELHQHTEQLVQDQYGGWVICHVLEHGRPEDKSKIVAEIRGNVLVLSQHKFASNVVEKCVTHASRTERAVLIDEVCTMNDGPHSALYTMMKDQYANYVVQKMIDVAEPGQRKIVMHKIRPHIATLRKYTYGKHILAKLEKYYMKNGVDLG
In outline: as §1

For “GGCUAGAACUAGUGGAUCCCCCGGCGCCCGGCGGCUCGAGCCCGGGUAAGUGUCAAUAGUCUGCAUGCCGCCGGGCGCCAUGCCUGCAGGUCGACUCUAGAAAACAUG”, the binding signal in assay [1] was 3.22 log2 enrichment (interaction score); in assay [2] it was 3.13 log2 enrichment (interaction score); in assay [3] it was 3.01 log2 enrichment (interaction score); in assay [4], 2.48 log2 enrichment (interaction score).
For “GGCUAGAACUAGUGGAUCCCCCGGCGCCCGGCGGCUCGAGCCCGGGUAAGCGUAAAUAGUCUGCAUGCCGCCGGGCGCCAUGCCUGCAGGUCGACUCUAGAAAACAUG”, the binding signal in assay [5] was 4.37 log2 enrichment (interaction score).
Consider “GGCUAGAACUAGUGGAUCCCCCGGCGCCCGGCGGCUCGAGCCCGGGUAAGUGUAAGUAGUCUGCAUGCCGCCGGGCGCCAUGCCUGCAGGUCGACUCUAGAAAACAUG”, for which the binding signal in assay [6] was 1.73 log2 enrichment (interaction score); in assay [7], 5.72 log2 enrichment (interaction score).
On to “GGCUAGAACUAGUGGAUCCCCCGGCGCCCGGCGGCUCGAGCCCGGGUAAGUGUAAUUAGUCUGCAUGCCGCCGGGCGCCAUGCCUGCAGGUCGACUCUAGAAAACAUG”, for which, in [6], the binding signal was 4.85 log2 enrichment (interaction score).
In the case of “GGCUAGAACUAGUGGAUCCCCCGGCGCCCGGCGGCUCGAGCCCGGGUAAGUUUAAAUAGUCUGCAUGCCGCCGGGCGCCAUGCCUGCAGGUCGACUCUAGAAAACAUG”, in assay [8], the binding signal is 3.22 log2 enrichment (interaction score).
In the case of “GGCUAGAACUAGUGGAUCCCCCGGCGCCCGGCGGCUCGAGCCCGGGUAAGUGUAAAUAGUCUGCAUGCCGCCGGGCGCCAUGCCUGCAGGUCGACUCUAGAAAACAUG”, the binding signal was 4.42 log2 enrichment (interaction score) in assay [5], 5.07 log2 enrichment (interaction score) in [9] and 2.76 log2 enrichment (interaction score) in assay [10].
